Laboratory results as given in publication PMC8384837, “Expanding the binding specificity for RNA recognition by a PUF domain”.

These sequences were tested against PUM1 PUF domain R1-YRR (Homo sapiens, UniProt Q14671 828-1176, S863Y;Q867R) (assay: yeast three-hybrid, YBZ-1, SC-Leu-His + 0.5 mM 3-AT, 4 days). Details: tags: N-Gal4 AD-HA kept; label: inside an RPR1-promoter hybrid RNA with tandem MS2 sites; ssRNA.
Outline: (§1)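 The interaction score is the logarithmic change in variant frequency from input to selection. It uses log2, with a pseudocount of 1 for absent variants, and frequencies came from PCR-amplified, Illumina-sequenced repeat regions. The libraries were Pumilio-1 PUF domains randomized at the three base-contacting residues per repeat, co-expressed with matching RNA elements in strain YBZ-1 (LexA–MS2 coat fusion, HIS3 reporter). Plating lasted four days on SC-Leu (input) or SC-Leu-His + 0.5 mM 3-AT (selection).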

Chain of PUM1 PUF domain R1-YRR (Q14671 828-1176 S863Y/Q867R): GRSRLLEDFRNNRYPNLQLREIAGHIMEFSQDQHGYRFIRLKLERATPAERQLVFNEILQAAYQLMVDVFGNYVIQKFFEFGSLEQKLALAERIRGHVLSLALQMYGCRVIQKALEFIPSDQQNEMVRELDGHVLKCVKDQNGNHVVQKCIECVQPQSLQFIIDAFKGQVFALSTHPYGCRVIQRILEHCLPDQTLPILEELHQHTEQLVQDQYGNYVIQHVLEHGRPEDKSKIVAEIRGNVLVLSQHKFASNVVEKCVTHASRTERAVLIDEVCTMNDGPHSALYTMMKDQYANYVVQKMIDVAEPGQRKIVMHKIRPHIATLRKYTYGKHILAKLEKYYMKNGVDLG

| Sequence | binding signal |
| --- | --- |
| GGCUAGAACUAGUGGAUCCCCCGGCGCCCGGCGGCUCGAGCCCGGGUAAGUGUAAAUUGUCUGCAUGCCGCCGGGCGCCAUGCCUGCAGGUCGACUCUAGAAAACAUG | 8.31 log2 enrichment (interaction score) |
| GGCUAGAACUAGUGGAUCCCCCGGCGCCCGGCGGCUCGAGCCCGGGUAAGUGUAAAUCGUCUGCAUGCCGCCGGGCGCCAUGCCUGCAGGUCGACUCUAGAAAACAUG | 7.93 log2 enrichment (interaction score) |
| GGCUAGAACUAGUGGAUCCCCCGGCGCCCGGCGGCUCGAGCCCGGGUAAGUGUAAAUGGUCUGCAUGCCGCCGGGCGCCAUGCCUGCAGGUCGACUCUAGAAAACAUG | 4.42 log2 enrichment (interaction score) |

Each sequence was assayed against PUM1 PUF domain R3-CFG (Homo sapiens, UniProt Q14671 828-1176, R936F;Q939G) in the same assay as above. Details: tags: N-Gal4 AD-HA kept; label: inside an RPR1-promoter hybrid RNA with tandem MS2 sites; ssRNA.
Outline: as §1

| Sequence | binding signal |
| --- | --- |
| GGCUAGAACUAGUGGAUCCCCCGGCGCCCGGCGGCUCGAGCCCGGGUAAGUGUAAAUAGUCUGCAUGCCGCCGGGCGCCAUGCCUGCAGGUCGACUCUAGAAAACAUG | 3.86 log2 enrichment (interaction score) |
| GGCUAGAACUAGUGGAUCCCCCGGCGCCCGGCGGCUCGAGCCCGGGUAAGUGUAAUUAGUCUGCAUGCCGCCGGGCGCCAUGCCUGCAGGUCGACUCUAGAAAACAUG | 2.06 log2 enrichment (interaction score) |
| GGCUAGAACUAGUGGAUCCCCCGGCGCCCGGCGGCUCGAGCCCGGGUAAGUGUAAGUAGUCUGCAUGCCGCCGGGCGCCAUGCCUGCAGGUCGACUCUAGAAAACAUG | 1.61 log2 enrichment (interaction score) |
